Only some compounds are listed: those with a hit (about 5.7% of all), similar ones and a draw of the others.
A549 viability: counter-screen for Nrf2 inhibitors: cytotoxicity in A549 cells | A549 ARE-Fluc cells, CellTiter-Fluor viability, 18-24 h | Potency, µM (doses to about 46 µM), without a hit: at the top dose activity change, negative = cytotoxicity, hits mostly inhibitors | 0.16% of 390,000 active; note: potency is the fitted concentration of half-maximal effect
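A549 ARE-Fluc cells in 5% FBS OPTI-MEM, 5000 cells/well, rested 2 h then exposed to compounds in concentration-response for 18-24 h at 37 °C. Viability by CellTiter-Fluor fluorescence (Ex 405/Em 525) after 30 min; luciferase luminescence (BugLite, 15 min, RT) read afterwards.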
KB-3-1 tox: KB-3-1 parental cell cytotoxicity; Potency, µM (doses to about 46.1 µM), most hits filed as cytotoxic; AID 1347075; 1.4% of 400,000 active; KB-3-1 viability, CellTiter-Glo ATP luminescence, 72 h; note: potency is the fitted concentration of half-maximal effect; nearly all actives have a fitted effect of over 60% in size
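Screening of KB-3-1 cells (DMEM, 10% FBS, phenol-red free) ran from lowest to highest compound concentration; after 72 h at 37 °C viability was read luminescently and curves fitted.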
KB-V1 MDR tox: kills drug-selected multidrug resistant KB-V1 cells. 3.4% of 400,000 active. AID 1347076. KB-V1 MDR cells viability, CellTiter-Glo, 72 h. Potency, µM (doses to about 46.1 µM), hits mostly cytotoxic; note: potency is the fitted concentration of half-maximal effect; nearly all actives have a fitted effect of over 60% in size
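qHTS viability screen in drug-selected KB-V1 MDR cells: 72 h compound treatment at 37 degrees C, ATP luminescence end point.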
PI4K2A block: PI4K2A (human) kinase inhibition; Q9BTU6; purified PI4K2A, ADP-Glo luminescence, 1 h; hits give low values; activity change, negative = inhibition, % at 76.9 µM; 0.13% of 420,000 active; AID 1346378; in the data active = activity change below about -50%; inconclusive = mostly about -30% to -49%;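 note: -100% = wells without enzyme as full effect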
Target sequence (Q9BTU6 whole entry, looked up): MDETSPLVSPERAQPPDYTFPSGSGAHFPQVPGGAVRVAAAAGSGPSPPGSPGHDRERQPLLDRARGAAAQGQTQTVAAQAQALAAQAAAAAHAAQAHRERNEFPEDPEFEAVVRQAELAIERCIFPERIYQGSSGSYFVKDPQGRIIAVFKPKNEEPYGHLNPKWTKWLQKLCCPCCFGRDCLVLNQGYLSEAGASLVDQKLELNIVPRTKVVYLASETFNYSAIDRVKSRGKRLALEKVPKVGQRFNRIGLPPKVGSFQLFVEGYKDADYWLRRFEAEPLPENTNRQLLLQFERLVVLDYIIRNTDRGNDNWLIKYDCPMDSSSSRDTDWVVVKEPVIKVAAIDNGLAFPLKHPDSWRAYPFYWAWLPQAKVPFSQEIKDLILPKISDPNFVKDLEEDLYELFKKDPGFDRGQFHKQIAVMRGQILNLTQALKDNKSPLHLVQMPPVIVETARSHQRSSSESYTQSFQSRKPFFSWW
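ADP-Glo luminescence measured ADP generated by PI4K2A enzyme (4 ug/mL before mixing) with 1.2 mM PI substrate (pre-mix) and 300 microM ATP (pre-mix). Tris pH7.5 buffer with MgCl2, Triton X-100; 1 h reaction at ambient temperature.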
Nrf2 inh: Nrf2 pathway inhibition. A549 ARE-Fluc reporter, luciferase luminescence, 18-24 h. Potency, µM (series often up to 46 µM), without a hit: top-dose activity change, negative = inhibition, hits mostly inhibitors. 2.1% of 360,000 active; note: potency is the fitted concentration of half-maximal effect; nearly all actives have a fitted effect of over 60% in size
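Concentration-response testing used A549 ARE_Fluc cells at 5000 cells/well. Following an 18-24 h compound incubation, viability was read by fluorescence (Ex 405/Em 525) and luciferase output by luminescence.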
Giardia killer: Giardia lamblia killing. Giardia lamblia trophozoite viability. activity change, % at 7.66 µM, hits read low. 0.15% of 340,000 active. AID 540267; in the data active = activity change below about -80%; inconclusive = between about -30% and that limit;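 note: parasites exposed to compound for two days anaerobically before the ATP read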
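Viability, read as ATP luminescence: trophozoites at 100 cells/well, compound added, 48 hrs anaerobic at 37 deg C, then 15-30 min room-temperature development before reading.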
Numbers without * were called inactive; i = inactive; u = inconclusive; x = no result given. Unless noted, calls come from the whole dose curve; as a rule, active = well fitted curve in the direction sought with a large enough effect; inconclusive = small, poorly fitted or top-dose-only effect, or another doubt; inactive = no such curve, though single readings can be large; an effect the other way counts as inactive or inconclusive. Unless noted, % is set by controls: 0 for no effect and ±100 for the full control effect.

SMILES | A549 viability | KB-3-1 tox | KB-V1 MDR tox | PI4K2A block | Nrf2 inh | Giardia killer
NCCNc1ccc(C(=O)N2c3ccccc3Sc3ccccc32)cc1[N+](=O)[O-] | -5% | u | 21µM* | -5 | -27% | -16
CN(C)CCCNC(=O)c1ccc(CN(c2ccccc2)S(C)(=O)=O)cc1 | -2% | i | i | 4 | 6% | -2
Nc1c(C(=O)NCC2CCCO2)sc2nc3c(c(-c4ccco4)c12)CC/C3=C\c1ccco1 (centres undefined) | -27% | i | i | -76* | 6% | 2
Cn1c(=O)[nH]c(=O)c2c1nc(N1CCCCC1)n2CCCSc1nnnn1-c1ccccc1 | 0% | i | 9.2µM* | 1 | 11% | -8
C#CCOCCOCCOCCNc1nc(N2CCN(C(=O)CCCCCCCCCCNC(=O)[C@@H](CCSC)n3cc(CCO)nn3)CC2)nc(N2CCN(C(=O)CCCCCCCCCCNC(=O)[C@H]([C@@H](C)CC)n3cc(CCCCCN)nn3)CC2)n1 | u | u | u | 0 | u | 6
C#CCNC(=O)C[C@H]1C[C@@]2(C(=O)OC)C(=C[C@H](C3CCCC3)O[C@@H]2C)N(CCc2ccc(OC)c(OC)c2)C1=O | x | x | x | -1 | x | x
CCN1CCc2c(sc(NC(=S)NC(=O)c3cccc(F)c3)c2C(N)=O)C1 | -7% | i | i | x | u | 1
COc1cccc(CNc2nc3cc(-c4ccccc4)sc3c(=O)n2C)c1 | x | 7.3µM* | 2.3µM* | 1 | x | x
CCOc1ccc(C2C(=O)N(C3CCCCCC3)CC(=O)N2CCC2=CCCCC2)cc1OC (centres undefined) | 9% | x | x | 10 | x | x
COc1ccc(OC)c(NC(=O)CN(C)S(=O)(=O)c2ccc(C(=O)N3CCOCC3)s2)c1 | -1% | i | i | -1 | x | x
Cc1c(Cl)cccc1NC(=O)c1cnc2sc(N3CCOCC3)nn2c1=O | 4% | x | x | -3 | -9% | x
Cc1ccc(N/N=C(\Cc2nc3ccccc3[nH]2)c2ccccc2)cc1 | -29% | 1.2µM* | 3.7µM* | 0 | u | -10
CC(C)c1ccc(N2C(=O)CSC23C(=O)N(Cc2ccccc2)c2ccccc23)cc1 (centres undefined) | 14% | u | 12µM* | 0 | 19% | x
CCOC(=O)c1c(C)c(C(=O)Nc2ccc(N(C)C)cc2)c(C)n1CC | -13% | 7.3µM* | 4.1µM* | 3 | x | -6
O=C(CSc1nnc(CNC(=O)c2ccccc2)n1-c1cccc(Cl)c1)Nc1ccccc1F | 8% | i | i | -1 | 1% | x
Cc1ccc2c(c1)C1CS(=O)(=O)N(Cc3ccc(F)cc3)CN1C2 (centres undefined) | x | x | x | -1 | x | x
O=C(O)c1ccc2c(c1)C(=O)N([C@@H](Cc1ccc(O)cc1)C(=O)O)C2=O | 1% | x | x | x | -9% | x
CCOc1ccccc1OCCCCCc1c(C)n[nH]c1C | -6% | 21µM* | 2.9µM* | 3 | u | -6
CC12CCC(C/C1=N\N=C1\NC(=O)/C(=C\c3cccc(Br)c3)S1)C2(C)C (centres undefined) | u | i | u | -3 | 18µM* | 5
COc1ccc(N2CCN(C(=O)c3cc(N4C(=O)C5C6CCC(C6)C5C4=O)ccc3Cl)CC2)cc1 (centres undefined) | 2% | u | 4.6µM* | -5 | -18% | 18
CN[C@H]1C[C@H]2c3[nH]c4ccc(-c5ccc(OC)cc5)cc4c3CCN2C(=O)[C@H]1[C@H](C)O | x | 5.8µM* | u | 6 | x | x
Nc1ccccc1OC1=NS(=O)(=O)c2ccccc21 | -1% | u | i | x | 16% | x
CCOC(=O)N1CCN(C(=O)COc2ccc(S(=O)(=O)NCc3ccccc3)cc2)CC1 | -18% | i | i | 5 | 18µM* | 4
CCC(C)Sc1nc2c(c(=O)[nH]c(=O)n2C)n1Cc1ccc(Cl)cc1 (centres undefined) | -1% | u | 9.2µM* | -3 | x | 13
O=C1N2Cc3ccccc3C2CS(=O)(=O)N1C1CCCC1 (centres undefined) | x | x | x | -4 | x | x
COc1ccc(/C=C/C(=O)C(C(N)=O)=C2SCCS2)cc1 | -29% | u | u | 4 | 13% | 4
COc1ccc(OC)c(CCNC(=O)Cn2nc(C)c3c(C)n(-c4ccc(C)cc4)nc3c2=O)c1 | -15% | u | 8.2µM* | 4 | 10µM* | 26
O=C(CCC(=O)N1CCc2ccccc2C1)N1CCN(S(=O)(=O)c2ccccc2)CC1 | 3% | i | 13µM* | -2 | 13% | 3
O=C(COc1ccc(C(=O)c2ccc(F)cc2)cc1)NCc1ccc(F)cc1 | -3% | 4.1µM* | 9.2µM* | -1 | -7% | 9
